Bioassay records (PubChem BioAssay)
Six1-Eya2 blk = Six1/Eya2 interaction inhibition | Q15475+O00167 | AlphaScreen GST-Six1/His-Eya2 binding, biochemical; active compounds read low | activity change, % (no concentration beside the values) | 360,000 tested, 0.56% active | AID 651725; in the data active = activity change below about -65%; inconclusive = mostly about -30% to -63%
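GST-Six1 + His-Eya2 (5X stock: 250/500 nM); Tris pH 8.0, 300 mM NaCl, 0.05% BSA, 0.02% Tween 20; GSH donor/Ni acceptor beads; 1 h 37 °C dark; AlphaScreen readout.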
CtBP-E1A inh = blocks the CtBP interaction with E1A; AID 651724; 340,000 tested, 0.49% active; activity change, % (concentration not given with the values); AlphaScreen GST-E1A/His-CtBP binding, 1536-well; active compounds read low; in the data active = activity change below about -65%; inconclusive = mostly about -30% to -63%
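Steps: dispense buffer (Tris pH 8.0, NaCl 300 mM, TCEP 1 mM, BSA, Tween 20); add 5X protein mix (GST-E1A, His-CtBP, 125 nM each); pin 23 nL compound; 2 h at 37 °C, dark; add 5X beads (50 ug/mL); 1 h; read.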
TrxR1 substrate = substrates of rat thioredoxin reductase 1; purified TrxR1 substrate turnover, NADPH consumption readout; O89049; 390,000 tested, 0.01% active; Potency, µM (top dose mostly 114 µM), inactives show at the top dose activity change, negative = substrate turnover; also: potency is read from the fitted curve at half-maximal effect; nearly all actives have a fitted effect of over 50% in size
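Rat TrxR1, dispensed at 90 nM, was prereduced with 400 uM NADPH (final) for 5 min at ~22 deg C, then incubated with compound 15 min before 400 uM selenite. A first-read NADPH fluorescence drop versus no-compound background flagged substrates.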
rTrxR1 inhibitor = blocks rat thioredoxin reductase 1; AID 588453; 390,000 tested, 1% active; O89049; Potency, µM (top dose mostly 114 µM), for inactives: at the top dose activity change, negative = inhibition, hits mostly inhibitors; recombinant rTrxR1, NADPH fluorescence consumption, selenite substrate; also: potency is read from the fitted curve at half-maximal effect; nearly all actives have a fitted effect of over 65% in size
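Rat TrxR1 (90 nM in the dispensed reagent) was pre-reduced with 400 uM NADPH for 5 min at room temperature, then incubated with compound for 15 min. After 400 uM selenite was added, NADPH fluorescence (Ex 340/Em 450 nm) was followed for 8 min.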
Eya2 inh = inhibitors of human Eya2 phosphatase activity. AID 488837. Potency, µM (series often up to 76.9 µM), for inactives: top-dose activity, negative = inhibition, actives largely listed as inhibitors. 330,000 tested, 0.006% active. recombinant Eya2, OMFP fluorescence dephosphorylation (OMFP is methylfluorescein phosphate); also: potency is read from the fitted curve at half-maximal effect
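Eya2 protein (added as 0.2 uM solution) was preincubated with compound for 10 min at ambient temperature in 50 mM HEPES pH 7.5, 50 mM NaCl, 5 uM MgCl2, 0.05% BSA, 1 mM DTT. OMFP (added at 50 uM) then reacted 10 min; fluorescence read at 485/525 nm.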
GALK inh = blocks human galactokinase activity | 270,000 tested, 0.007% active | Purified GALK, Kinase-Glo residual ATP luminescence | P51570 | Potency, µM (titrated, usually from 57.5 µM), for inactives: at the highest dose activity change, negative = inhibition, usual class: inhibitors; also: potency is read from the fitted curve at half-maximal effect
Target sequence (P51570 whole entry, looked up): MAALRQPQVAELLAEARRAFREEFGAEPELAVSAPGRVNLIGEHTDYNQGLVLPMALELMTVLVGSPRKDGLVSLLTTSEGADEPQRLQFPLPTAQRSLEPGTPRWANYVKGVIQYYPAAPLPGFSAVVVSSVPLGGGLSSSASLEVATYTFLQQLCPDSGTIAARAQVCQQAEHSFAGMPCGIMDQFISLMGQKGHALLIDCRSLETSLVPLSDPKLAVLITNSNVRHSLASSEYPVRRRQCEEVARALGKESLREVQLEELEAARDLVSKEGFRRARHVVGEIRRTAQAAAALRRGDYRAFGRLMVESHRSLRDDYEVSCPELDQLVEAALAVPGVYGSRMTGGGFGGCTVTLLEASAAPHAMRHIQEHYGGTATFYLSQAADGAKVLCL
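Kinase-Glo Plus luminescence measured ATP left after a 1 h room-temperature reaction. The reaction used 5 nM GALK, 100 uM galactose and 35 uM ATP at pH 8.0 (20 mM HEPES, 5 mM MgCl2, 60 mM NaCl, 1 mM DTT, 0.01% BSA).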
Numbers without * were called inactive; [ ] = remark or other dose. Compounds with a hit are over-represented: about 1.5% of the library has one in this group of screens. Unless noted, calls follow the shape of the dose curve; as a rule, active = well fitted curve in the direction sought with a large enough effect; inconclusive = small, poorly fitted or top-dose-only effect, or another doubt; inactive = no such curve, though single readings can be large; an effect the other way counts as inactive or inconclusive. % is scaled to controls: 0 for no effect and ±100 for the full control effect.

Results for NS(=O)(=O)c1cc(C(=O)OCC(=O)Nc2ccc(Cl)cc2[N+](=O)[O-])ccc1Cl ?
Six1-Eya2 blk: -16; CtBP-E1A inh: -9; TrxR1 substrate: -14%[57.1 µM]; rTrxR1 inhibitor: 21%[57.1 µM]; Eya2 inh: 5%; GALK inh: 1%

What do the screens show for `O=C(N/N=C/c1cc(Br)cc(Br)c1O)c1ccncc1`?
Six1-Eya2 blk: -80*; CtBP-E1A inh: -93*; TrxR1 substrate: 4%[57.1 µM]; rTrxR1 inhibitor: 14%[57.1 µM]; Eya2 inh: 6%; GALK inh: 15%

How did COc1ccc(C(C)=O)cc1COC(=O)CCNS(=O)(=O)c1ccc(C)cc1 do in these assays?
Six1-Eya2 blk: 2; CtBP-E1A inh: -3; TrxR1 substrate: 2%; rTrxR1 inhibitor: inconclusive; Eya2 inh: 7%

What do the screens show for `OC[C@H]1OC(O)[C@H](O)[C@@H](O)[C@H]1O` (stereo not given in full)?
Six1-Eya2 blk: 0; CtBP-E1A inh: 1; TrxR1 substrate: 7%; rTrxR1 inhibitor: 18%; Eya2 inh: 19%

How did Cc1ccccc1CS(=O)(=O)Cc1ccc(C(=O)NCc2ccco2)o1 do in these assays?
Six1-Eya2 blk: 5; CtBP-E1A inh: -3; TrxR1 substrate: -5%; rTrxR1 inhibitor: 79µM*; Eya2 inh: 4%; GALK inh: 0%

Results for O=C(CNC(=O)c1ccco1)N/N=C/c1ccc(O)cc1O ?
Six1-Eya2 blk: -86*; TrxR1 substrate: -3%; rTrxR1 inhibitor: -9%; Eya2 inh: 4%; GALK inh: 0%

How did CCOc1ccc(NC(=O)CC(NCc2ccccn2)C(=O)O)cc1 (stereo not given) do in these assays?
Six1-Eya2 blk: -90*; CtBP-E1A inh: -92*; TrxR1 substrate: -2%; rTrxR1 inhibitor: 1%; Eya2 inh: 2%; GALK inh: 0%

How did C/C(=N\NC(=O)c1c[nH]c2ccccc12)c1ccco1 do in these assays?
Six1-Eya2 blk: inconclusive; CtBP-E1A inh: inconclusive; TrxR1 substrate: -7%; rTrxR1 inhibitor: -9%; Eya2 inh: 8%; GALK inh: 0%

What do the screens show for `COc1ccc(NC(=O)CSc2oc(-c3ccco3)nc2S(=O)(=O)c2ccc(Br)cc2)c(OC)c1`?
TrxR1 substrate: 5%[2.29 µM]; rTrxR1 inhibitor: inconclusive

What do the screens show for `Clc1ccc(OCCn2c(-c3ccco3)nc3ccccc32)cc1`?
Six1-Eya2 blk: -17; CtBP-E1A inh: -3; TrxR1 substrate: 11%; rTrxR1 inhibitor: inconclusive; Eya2 inh: -20%; GALK inh: 0%

Results for COc1ccccc1C(CCNCc1ccc(N(C)C)cc1)c1ccc(OC(C)C)cc1 (stereo not given) ?
Six1-Eya2 blk: -84*; TrxR1 substrate: 8%; rTrxR1 inhibitor: 9%; Eya2 inh: -4%; GALK inh: 2%

Results for COCCn1c(CCC(=O)O)ccc1-c1cccs1 ?
Six1-Eya2 blk: -15; CtBP-E1A inh: -12; TrxR1 substrate: 20%; rTrxR1 inhibitor: inconclusive; Eya2 inh: 1%; GALK inh: -1%

How did O=C(/C=C/Sc1ccc(C(F)(F)F)cn1)c1ccccc1 do in these assays?
Six1-Eya2 blk: 6; TrxR1 substrate: 0%; rTrxR1 inhibitor: 1.3µM*; Eya2 inh: -27%

What do the screens show for `O=C(O)CNC(=O)CC1S/C(=N/N=C2/NC(=O)CS2)NC1=O` (stereo not given)?
Six1-Eya2 blk: -67*; CtBP-E1A inh: inconclusive; TrxR1 substrate: 5%[57.1 µM]; rTrxR1 inhibitor: -3%[57.1 µM]; Eya2 inh: 16%; GALK inh: 0%

What do the screens show for `Cc1ccc(S(=O)(=O)c2cn(C)c3cc(N4CCOCC4)c(F)cc3c2=O)c(C)c1`?
TrxR1 substrate: 4%; rTrxR1 inhibitor: -21%

What do the screens show for `C/C(=N\Nc1nc2ccccc2s1)c1ccc(Br)s1`?
Six1-Eya2 blk: -19; CtBP-E1A inh: -7; TrxR1 substrate: 2%[57.1 µM]; rTrxR1 inhibitor: 10%[57.1 µM]; Eya2 inh: -3%; GALK inh: 10%

How did c1ccc(-c2ccccn2)nc1 do in these assays?
Six1-Eya2 blk: -17; CtBP-E1A inh: -18; TrxR1 substrate: 4%[57.1 µM]; rTrxR1 inhibitor: 9%[57.1 µM]; Eya2 inh: -4%; GALK inh: 1%

How did O=C(CNC(=O)c1ccccc1F)N/N=C/c1cc(Br)ccc1OC(=O)/C=C/c1ccco1 do in these assays?
Six1-Eya2 blk: -90*; CtBP-E1A inh: -92*; TrxR1 substrate: -14%; rTrxR1 inhibitor: inconclusive; Eya2 inh: 1%; GALK inh: 0%

What do the screens show for `COc1cc(NC(=O)Cn2nc(C(F)(F)F)c3c2CCCC3)c(OC)cc1Cl`?
TrxR1 substrate: -2%; rTrxR1 inhibitor: 0%

What do the screens show for `CCNc1ccc(Br)cc(C(=O)/C=C/c2ccc(Cl)cc2Cl)c1=O`?
Six1-Eya2 blk: -1; CtBP-E1A inh: -9; TrxR1 substrate: 0%; rTrxR1 inhibitor: 8.9µM*; Eya2 inh: 6%; GALK inh: -5%

Results for CCCN1C(=O)c2[nH]nc(-c3ccccc3O)c2C1c1ccc(OCc2ccccc2)c(OCC)c1 (stereo not given) ?
TrxR1 substrate: -1%; rTrxR1 inhibitor: 21%

What do the screens show for `Cc1ncc(N=Nc2ccccc2Cl)c(-c2ccccc2)n1`?
Six1-Eya2 blk: -69*; CtBP-E1A inh: -66*; TrxR1 substrate: -3%; rTrxR1 inhibitor: -3%[57.1 µM]; Eya2 inh: 7%; GALK inh: 0%

How did CCc1cccc(C)c1NC(=O)c1cc(S(=O)(=O)NCc2ccccc2Cl)ccc1F do in these assays?
TrxR1 substrate: -2%[57.1 µM]; rTrxR1 inhibitor: 7%[57.1 µM]

Results for CCN(CC)CCCNC(=O)c1nn(C)c2c1CS(=O)(=O)c1ccccc1-2 ?
TrxR1 substrate: -4%; rTrxR1 inhibitor: 3%

What do the screens show for `CC1CC(C)CN(C(=O)c2ccc(-c3ccc([N+](=O)[O-])cc3)o2)C1` (stereo not given)?
Six1-Eya2 blk: inconclusive; CtBP-E1A inh: -22; TrxR1 substrate: -1%; rTrxR1 inhibitor: 18µM*; Eya2 inh: -18%

What do the screens show for `C#CCOCCOCCOCCNc1nc(N2CCN(C(=O)CCCCCCCCCCNC(=O)Cn3cc(CCCCCN)nn3)CC2)nc(N2CCN(C(=O)CCCCCCCCCCNC(=O)Cn3cc(CCCCCN)nn3)CC2)n1`?
Six1-Eya2 blk: -6; CtBP-E1A inh: -1; TrxR1 substrate: 4%; rTrxR1 inhibitor: 11µM*; Eya2 inh: -34%

Results for O=C(Cc1ccccc1)Nc1sc2c(c1C(=O)Nc1ccc(Cl)cc1)CCCC2 ?
TrxR1 substrate: -5%; rTrxR1 inhibitor: 10%
